{
  "source": "PubChem BioAssay",
  "data": [
    {"target": "Epidermal growth factor receptor (Homo sapiens) (UniProt P00533)", "sequence (P00533 whole entry, looked up)": "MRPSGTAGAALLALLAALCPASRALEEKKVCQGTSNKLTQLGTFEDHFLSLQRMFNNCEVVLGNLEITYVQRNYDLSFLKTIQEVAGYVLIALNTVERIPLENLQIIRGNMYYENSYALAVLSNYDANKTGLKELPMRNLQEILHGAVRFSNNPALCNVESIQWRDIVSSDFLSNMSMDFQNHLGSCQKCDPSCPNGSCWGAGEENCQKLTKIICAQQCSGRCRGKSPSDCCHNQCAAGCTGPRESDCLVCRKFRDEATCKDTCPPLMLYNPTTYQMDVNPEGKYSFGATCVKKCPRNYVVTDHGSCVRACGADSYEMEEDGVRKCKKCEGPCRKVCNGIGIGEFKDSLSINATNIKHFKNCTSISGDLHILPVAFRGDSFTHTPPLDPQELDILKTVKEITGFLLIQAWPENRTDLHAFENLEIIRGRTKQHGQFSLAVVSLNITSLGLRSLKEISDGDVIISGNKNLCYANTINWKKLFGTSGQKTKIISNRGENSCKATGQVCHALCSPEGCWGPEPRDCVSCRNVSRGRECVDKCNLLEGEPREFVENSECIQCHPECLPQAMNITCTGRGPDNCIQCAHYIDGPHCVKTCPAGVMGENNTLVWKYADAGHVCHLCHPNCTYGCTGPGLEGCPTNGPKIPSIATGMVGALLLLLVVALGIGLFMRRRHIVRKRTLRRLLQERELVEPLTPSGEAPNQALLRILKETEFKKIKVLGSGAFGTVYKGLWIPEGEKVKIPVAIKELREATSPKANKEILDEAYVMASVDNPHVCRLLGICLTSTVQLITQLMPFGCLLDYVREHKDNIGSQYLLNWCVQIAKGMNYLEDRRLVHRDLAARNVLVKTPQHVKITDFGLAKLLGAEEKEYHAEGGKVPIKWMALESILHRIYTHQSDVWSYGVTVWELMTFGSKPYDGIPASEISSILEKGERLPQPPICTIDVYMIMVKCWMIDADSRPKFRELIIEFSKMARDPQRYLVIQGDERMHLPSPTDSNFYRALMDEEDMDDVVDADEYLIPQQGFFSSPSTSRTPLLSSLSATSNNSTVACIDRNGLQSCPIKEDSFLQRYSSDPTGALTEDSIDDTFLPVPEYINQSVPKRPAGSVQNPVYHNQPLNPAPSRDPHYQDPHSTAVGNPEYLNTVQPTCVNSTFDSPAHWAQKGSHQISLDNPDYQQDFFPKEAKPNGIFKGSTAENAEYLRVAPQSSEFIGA", "assay": "EGFR binders on small-molecule microarrays, primary screen, biochemical, small-molecule microarray, 635 nm fluorescence (AID 1104);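 further: score merges 667 nm emission intensity with spot signal to noise over triplicate slides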", "settings": "EGFR binding, higher = more signal", "values": [
      {"smiles": "COc1cc2c(cc1O)C(c1ccc(CN3CCCC3)cc1)N(Cc1cc3c(cc1Br)OCO3)CC2", "note": "(stereo unspecified)", "composite z-score": -0.186},
      {"smiles": "CCCC[C@@H]1C[C@H]1[C@@H](NC(=O)c1cccs1)c1ccccc1C(F)(F)F", "composite z-score": -0.531},
      {"smiles": "CCOC(=O)C1=C[C@@H](c2ccccc2)N(S(=O)(=O)c2ccc(C)cc2)[C@H]1c1ccc(OC)cc1", "composite z-score": 0.561},
      {"smiles": "C=CCC(OC(C)=O)[C@@H]1[C@@H](N(Cc2ccc(-c3cccc(C(F)(F)F)c3)o2)C(=O)Cc2ccc(OC)cc2)c2cc(OCCCO)ccc2N1C(=O)c1ccc(-c2ccccc2)cc1", "note": "(stereo partly specified)", "composite z-score": -0.577},
      {"smiles": "C=CC[C@@H](OC(=O)Nc1ccc(SC)cc1)c1ccc(O)c(F)c1", "composite z-score": -0.361},
      {"smiles": "CCCCC=C[C@@H](NC(=O)OCc1ccccc1Cl)c1ccccc1", "composite z-score": 0.566},
      {"smiles": "C=CCC(OC(C)=O)[C@@H]1[C@@H](N(Cc2cccc3ccccc23)C(=O)Cc2ccc(OC)cc2)c2cc(OCCCO)ccc2N1C(=O)c1ccc(-c2ccccc2)cc1", "note": "(stereo partly specified)", "composite z-score": 0.347},
      {"smiles": "CCCC=C(CCC)[C@@H](NP(=O)(c1ccccc1)c1ccccc1)c1ccc(-c2ccccc2)cc1", "composite z-score": 0.183},
      {"smiles": "COCCCNC(=O)[C@@]1(CCC(=O)OC(C)(C)C)N=C(c2ccc(OCCCO)cc2)O[C@H]1c1ccccc1N=[N+]=[N-]", "composite z-score": -0.182},
      {"smiles": "O=C(Cc1ccccc1)[C@H]1C2C=CCCC(c3ccccc3)=C2CN1Cc1ccccc1", "note": "(stereo partly specified)", "composite z-score": -0.097},
      {"smiles": "COC(=O)[C@@]1(Cc2ccc(F)cc2)[C@H]2c3cc(C(=O)N4CCCC4)n(Cc4ccc(C)c(F)c4F)c3C[C@H]2CN1C(=O)c1ccccc1", "composite z-score": -0.499},
      {"smiles": "COc1ccc(C#Cc2ccc3c(c2)[C@]2(C(=O)N3)[C@H](C(=O)O)[C@H]3C(=O)O[C@H](c4ccccc4)[C@H](c4ccccc4)N3[C@@H]2c2ccc(O)cc2)cc1", "composite z-score": -0.165},
      {"smiles": "CCC#CCN(Cc1ccccc1Br)[C@H](/C=C/C1CC1)[C@@H](O)Cc1ccccc1", "composite z-score": -1.03},
      {"smiles": "COC(=O)[C@@]1(Cc2ccccc2)[C@H]2c3cc(C(=O)N(C)C)n(Cc4ccc(C)o4)c3C[C@H]2CN1C(=O)c1ccccc1", "composite z-score": 0.857},
      {"smiles": "CC(C)NC(=O)[C@@]1(C)c2ccccc2C(=O)N(Cc2ccc(OC(F)(F)F)cc2)[C@H]1c1ccc(CO)cc1", "composite z-score": -1.43},
      {"smiles": "COc1ccc([Si](C)(C)[C@@H]2[C@@H](CC(=O)N3CCC[C@H]3CO)O[C@]3(C(=O)N(Cc4cccc(N5C(=O)COc6ccccc65)c4)c4ccccc43)[C@H]2C)cc1", "composite z-score": 0.447},
      {"smiles": "CCCC[C@@H](O)C1=C(COC)C[C@H]2C(=O)N(C)C(=O)[C@H]2[C@H]1CO", "composite z-score": -0.0915},
      {"smiles": "COc1ccc([Si](C)(C)[C@@H]2[C@@H](CC(=O)N(CCO)Cc3ccccc3)O[C@]3(C(=O)N(Cc4cccc(N5CCCCC5=O)c4)c4ccccc43)[C@H]2C)cc1", "composite z-score": 0.242},
      {"smiles": "COc1ccc(CCNC(=O)[C@@]2(Sc3ccc(C)cc3)CC(=O)N(Cc3ccccc3C(F)(F)F)[C@@H]2c2ccc(CO)cc2I)cc1", "composite z-score": -1.24},
      {"smiles": "[N-]=[N+]=Nc1ccccc1[C@@H]1OC(c2ccc(OCCCO)cc2)=N[C@]1(Cc1ccccc1)C(=O)N1CCCCC1", "composite z-score": 0.332},
      {"smiles": "Cc1ccc(S[C@]2(C(=O)NCc3ccccc3)CC(=O)N(C3CCCCC3)[C@@H]2c2ccc(CO)cc2I)cc1", "composite z-score": -0.104},
      {"smiles": "COc1ccc([Si](C)(C)[C@H]2[C@H](CC(=O)N(CCO)Cc3ccccc3)O[C@@]3(C(=O)N(C)c4c(Br)cc(C)cc43)[C@@H]2C)cc1", "composite z-score": 1.19},
      {"smiles": "[N-]=[N+]=Nc1ccccc1[C@@H]1OC(c2ccc(OCCCO)cc2)=N[C@]1(Cc1ccccc1)C(=O)O", "composite z-score": -0.129},
      {"smiles": "CCCC1(C(=O)OC)C=C2C(=C(C)C(=O)C2C)CN1", "note": "(stereo unspecified)", "composite z-score": 0.0023},
      {"smiles": "COCC(=C=CC[C@H](O)c1ccccc1OCCO)C[C@H](O)c1ccccn1", "composite z-score": -0.299},
      {"smiles": "Oc1ccc2cc[n+](Cc3cc4c(cc3Br)OCO4)cc2c1", "composite z-score": -0.243},
      {"smiles": "CC(C)[Si]1(C(C)C)OCc2cc(C3CC3)nc(-c3ccc(Oc4ccccc4)cc3)c21", "composite z-score": -0.233},
      {"smiles": "[N-]=[N+]=Nc1ccccc1C[C@]1(C(=O)N2CCOCC2)COC(c2ccc(OCCCO)cc2)=N1", "composite z-score": -0.262},
      {"smiles": "[N-]=[N+]=Nc1ccccc1C[C@@]1(C(=O)NCCN2CCOCC2)N=C(c2ccc(OCCCO)cc2)O[C@@H]1c1ccccc1N=[N+]=[N-]", "composite z-score": -0.172},
      {"smiles": "CCCCC(CC)C(O)C1C=CC2C(=O)N(C)C(=O)C2N1Nc1ccccc1", "note": "(stereo unspecified)", "composite z-score": -0.248},
      {"smiles": "O=C1N(CCS(=O)(=O)c2ccccc2)c2ccccc2[C@H]2OC(c3ccc(OCCCO)cc3)=N[C@@]12Cc1ccccc1", "composite z-score": 1.03},
      {"smiles": "COc1ccc(C#Cc2ccc3c(c2)[C@]2(C(=O)N3)[C@H](c3ccc(O)cc3)N3[C@H](c4ccccc4)[C@H](c4ccccc4)OC(=O)[C@H]3[C@@H]2C(=O)Nc2nc3ccccc3s2)cc1", "composite z-score": 0.45},
      {"smiles": "CCOc1cc(C(O)C2C=CC3C(=O)NC(=O)C3N2Nc2ccc(Cl)cc2Cl)ccc1O", "note": "(stereo unspecified)", "composite z-score": -0.238},
      {"smiles": "Cc1ccc(S[C@]2(C(=O)NCC(F)(F)F)CC(=O)N(Cc3cc(C(F)(F)F)cc(C(F)(F)F)c3)[C@@H]2c2ccc(CO)cc2I)cc1", "composite z-score": -0.552},
      {"smiles": "C=CCC(OC(C)=O)[C@@H]1[C@@H](N(Cc2cc3ccccc3o2)C(=O)Cc2ccc(F)cc2)c2cc(OCCCO)ccc2N1C(=O)Cc1ccc2ccccc2c1", "note": "(stereo partly specified)", "composite z-score": -0.805},
      {"smiles": "CO[C@H]1O[C@H](CO)[C@@H](OC(=O)Nc2ccccc2)[C@H](OC(=O)c2cc3ccccc3[nH]2)[C@H]1OC(=O)c1cc2ccccc2[nH]1", "composite z-score": -0.551}
    ]}
  ]
}
